About 7,900 targets were measured; listed, in parts, are those with a hit and a random draw of the rest. About 0.6% of all pairs of compound and target were hits. Unmarked numbers belong to inactive results.
Assays:
Test in all cases: log2 fold change, soluble protein after heating vs DMSO (PISA); higher = thermal stabilisation; K562 cells, 10 uM, 30 min; active = over 0.2 and 3.5 SD of the protein, either way, in both replicates (recomputed)
erlotinib = compound: C#Cc1cccc(Nc2ncnc3cc(OCCOC)c(OCCOC)cc23)c1 [erlotinib]
In short: (§1)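 Aliquots of K562 cells (2×10^6 cells/mL) treated with 10 μM compound for 30 min were heated for 3 min over 48°C-58°C. After pooling and extraction in PBS with 0.5% NP-40 at 4°C, soluble protein from a 21,000xg, 90 min spin was quantified by TMTpro 16plex LC-MS/MS with channel sums equalised. Thermal stability is expressed against control samples, from duplicates, as a log2 fold change.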

[1] = compound: C/C(=N\NC(=O)C1=CC(=CC=C1)S(=O)(=O)N2CCOCC2)/C3=C(C=CC(=C3)Cl)O
In short: as §1

[2] = compound: C1=CC(=C(C=C1Cl)C2=NC3=NC=CN=C3C(=N2)NC4=CC=NC=C4)F
In short: as §1

[3] = compound: C1=CC(=CC=C1C2=NC3=C(N2)C=C(C=C3)C(=O)N)OC4=CC=C(C=C4)Cl
In short: as §1

[4] = compound: C1=CC2=C(C=CC(=C2)/C=C\3/C(=O)NC(=NCC4=CC=CS4)S3)N=C1
In short: as §1

[5] = compound: C1=CC2=NC=CN=C2C=C1/C=C/3\C(=O)NC(=O)S3
In short: as §1

[6] = compound: C1=CC=C(C=C1)C2=NC(=C(N2)C3=CC=NC=C3)C4=CC(=C(C=C4)Cl)O
In short: as §1

[7] = compound: C1=CC=C2C(=C1)C3=NNC4=CC=CC(=C43)C2=O
In short: as §1

[8] = compound: C1CCN(C1)C(=O)NC2=CC=CC(=C2)NC3=NC=C(C(=N3)NCCC4=CN=CN4)Br
In short: as §1

[9] = compound: C1CN(CCC1(CC2=CC=C(C=C2)Cl)N)C3=NC=NC4=C3C=CN4
In short: as §1

IRAK-1-4 Inhibitor I = compound: C1COCCN1CCN2C3=CC=CC=C3N=C2NC(=O)C4=CC(=CC=C4)[N+](=O)[O-] [IRAK-1-4 Inhibitor I]
In short: as §1

ibrutinib = compound: C=CC(=O)N1CCC[C@@H](n2nc(-c3ccc(Oc4ccccc4)cc3)c3c(N)ncnc32)C1 [ibrutinib]
In short: as §1

[10] = compound: CC(=O)c1cnc2ccc(-c3cc(Cl)c(O)c(Cl)c3)nc2c1N[C@H]1CC[C@H](CN(C)C)CC1
In short: as §1

ralimetinib = compound: CC(C)(C)Cn1c(N)nc2ccc(-c3[nH]c(C(C)(C)C)nc3-c3ccc(F)cc3)nc21 [ralimetinib]
In short: as §1

[11] = compound: CC(C)(O)CC(=O)NCCn1ccc2ncnc(Nc3ccc(Oc4cccc(C(F)(F)F)c4)c(Cl)c3)c21
In short: as §1

[12] = compound: CC(C)C1=C2N=C(C=C(N2N=C1)NCC3=CC=CC=C3)NCCCCCCN
In short: as §1

[13] = compound: CC(C)C[C@@H](C=O)NC(=O)[C@H](CC(C)C)NC(=O)[C@H](CC(C)C)NC(=O)OCc1ccccc1
In short: as §1

pinometostat = compound: CC(C)N(C[C@H]1O[C@@H](n2cnc3c(N)ncnc32)[C@H](O)[C@@H]1O)[C@H]1C[C@@H](CCc2nc3cc(C(C)(C)C)ccc3[nH]2)C1 [pinometostat]
In short: as §1

[14] = compound: CC1=C(C(CC(=O)N1)C2=CC=C(C=C2)C(F)(F)F)C(=O)NC3=C(C=C4C(=C3)C=NN4)F
In short: as §1

[15] = compound: CC1=C(C2=C(C=C1)C(=O)C3=CC=CC=C3N2CCCN)C
In short: as §1

UniProt Q8N1A6, sequence (Q8N1A6 whole entry, looked up): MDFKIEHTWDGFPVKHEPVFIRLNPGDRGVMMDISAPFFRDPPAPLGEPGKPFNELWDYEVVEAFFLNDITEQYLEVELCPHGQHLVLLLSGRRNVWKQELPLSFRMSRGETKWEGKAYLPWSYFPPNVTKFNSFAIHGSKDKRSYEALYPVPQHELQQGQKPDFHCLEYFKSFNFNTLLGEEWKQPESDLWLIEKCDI
UniProt P41208, sequence (P41208 whole entry, looked up): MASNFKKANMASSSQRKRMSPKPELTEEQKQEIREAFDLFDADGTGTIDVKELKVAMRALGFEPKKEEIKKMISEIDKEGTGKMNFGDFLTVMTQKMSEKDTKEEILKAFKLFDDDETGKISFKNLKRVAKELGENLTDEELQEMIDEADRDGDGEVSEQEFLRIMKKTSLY
UniProt Q9UIV1, sequence (Q9UIV1 whole entry, looked up): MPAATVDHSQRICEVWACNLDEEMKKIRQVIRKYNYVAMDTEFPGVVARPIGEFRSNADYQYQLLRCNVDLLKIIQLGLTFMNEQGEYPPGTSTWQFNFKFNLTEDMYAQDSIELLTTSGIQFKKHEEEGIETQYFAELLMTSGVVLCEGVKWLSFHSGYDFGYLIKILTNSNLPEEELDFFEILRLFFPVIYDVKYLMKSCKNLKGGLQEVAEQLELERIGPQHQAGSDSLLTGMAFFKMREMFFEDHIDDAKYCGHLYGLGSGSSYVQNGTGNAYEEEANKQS
UniProt Q8IWX8, sequence (Q8IWX8 whole entry, looked up): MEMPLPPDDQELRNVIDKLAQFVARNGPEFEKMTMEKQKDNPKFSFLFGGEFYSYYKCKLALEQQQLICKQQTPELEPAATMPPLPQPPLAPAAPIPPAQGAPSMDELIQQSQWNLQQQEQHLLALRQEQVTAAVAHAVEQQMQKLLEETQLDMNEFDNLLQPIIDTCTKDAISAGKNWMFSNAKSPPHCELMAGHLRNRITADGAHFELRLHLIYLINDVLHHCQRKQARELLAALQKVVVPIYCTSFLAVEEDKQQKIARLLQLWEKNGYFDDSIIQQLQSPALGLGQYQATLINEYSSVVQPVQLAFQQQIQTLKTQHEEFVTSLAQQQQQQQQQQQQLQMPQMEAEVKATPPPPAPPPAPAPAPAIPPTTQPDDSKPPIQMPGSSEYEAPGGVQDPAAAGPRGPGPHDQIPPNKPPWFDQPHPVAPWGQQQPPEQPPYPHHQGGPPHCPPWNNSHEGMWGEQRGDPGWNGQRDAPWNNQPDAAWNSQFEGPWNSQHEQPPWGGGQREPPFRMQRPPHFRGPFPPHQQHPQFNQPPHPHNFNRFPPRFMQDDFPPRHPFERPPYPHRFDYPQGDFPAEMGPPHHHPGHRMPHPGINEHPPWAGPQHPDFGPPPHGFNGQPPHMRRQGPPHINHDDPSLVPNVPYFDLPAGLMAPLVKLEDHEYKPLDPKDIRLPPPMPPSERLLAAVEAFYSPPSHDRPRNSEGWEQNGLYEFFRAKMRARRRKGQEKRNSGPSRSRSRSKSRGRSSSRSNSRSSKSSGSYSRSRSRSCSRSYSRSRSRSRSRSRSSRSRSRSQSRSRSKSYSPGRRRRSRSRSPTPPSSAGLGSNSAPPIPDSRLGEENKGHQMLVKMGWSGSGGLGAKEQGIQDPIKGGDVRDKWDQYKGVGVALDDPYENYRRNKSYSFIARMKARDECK
UniProt Q8N684, sequence (Q8N684 whole entry, looked up): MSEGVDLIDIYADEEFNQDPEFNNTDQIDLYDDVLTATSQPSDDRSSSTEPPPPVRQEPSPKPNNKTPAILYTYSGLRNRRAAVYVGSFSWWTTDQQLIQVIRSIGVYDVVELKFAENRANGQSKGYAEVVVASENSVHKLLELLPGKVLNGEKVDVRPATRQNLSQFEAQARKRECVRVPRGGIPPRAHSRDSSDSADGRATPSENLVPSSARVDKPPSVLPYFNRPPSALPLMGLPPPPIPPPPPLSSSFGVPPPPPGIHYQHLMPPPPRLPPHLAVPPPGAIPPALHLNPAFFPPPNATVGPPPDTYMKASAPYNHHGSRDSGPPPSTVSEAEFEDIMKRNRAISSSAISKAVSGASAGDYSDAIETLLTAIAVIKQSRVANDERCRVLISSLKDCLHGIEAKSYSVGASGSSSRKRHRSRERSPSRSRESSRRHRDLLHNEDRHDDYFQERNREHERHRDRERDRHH
UniProt Q7L3B6, sequence (Q7L3B6 whole entry, looked up): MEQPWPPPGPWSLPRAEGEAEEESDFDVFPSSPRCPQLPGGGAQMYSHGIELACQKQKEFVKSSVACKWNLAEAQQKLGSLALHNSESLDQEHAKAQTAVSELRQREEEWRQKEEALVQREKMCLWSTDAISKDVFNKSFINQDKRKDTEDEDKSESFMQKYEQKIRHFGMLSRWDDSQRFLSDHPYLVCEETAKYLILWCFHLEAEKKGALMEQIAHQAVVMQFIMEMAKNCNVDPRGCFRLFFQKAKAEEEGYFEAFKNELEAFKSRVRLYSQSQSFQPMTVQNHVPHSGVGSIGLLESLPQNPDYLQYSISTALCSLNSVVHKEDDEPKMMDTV
UniProt Q96CF2, sequence (Q96CF2 whole entry, looked up): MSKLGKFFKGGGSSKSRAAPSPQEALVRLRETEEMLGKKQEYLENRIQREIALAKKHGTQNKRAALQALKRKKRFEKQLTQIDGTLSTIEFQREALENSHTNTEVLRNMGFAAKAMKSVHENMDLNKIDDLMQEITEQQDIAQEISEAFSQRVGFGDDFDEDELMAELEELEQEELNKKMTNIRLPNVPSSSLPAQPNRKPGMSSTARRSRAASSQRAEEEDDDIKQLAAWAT
UniProt P60033, sequence (P60033 whole entry, looked up): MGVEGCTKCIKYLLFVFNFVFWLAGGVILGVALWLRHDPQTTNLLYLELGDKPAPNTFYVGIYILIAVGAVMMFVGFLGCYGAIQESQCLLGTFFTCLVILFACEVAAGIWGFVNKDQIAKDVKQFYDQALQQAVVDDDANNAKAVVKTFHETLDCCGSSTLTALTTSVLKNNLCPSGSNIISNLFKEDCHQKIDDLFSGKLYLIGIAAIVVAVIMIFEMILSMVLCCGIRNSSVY

Target	log2 fold change (erlotinib)	log2 fold change [1]	log2 fold change [2]	log2 fold change [3]	log2 fold change [4]	log2 fold change [5]	log2 fold change [6]	log2 fold change [7]	log2 fold change [8]	log2 fold change [9]	log2 fold change (IRAK-1-4 Inhibitor I)	log2 fold change (ibrutinib)	log2 fold change [10]	log2 fold change (ralimetinib)	log2 fold change [11]	log2 fold change [12]	log2 fold change [13]	log2 fold change (pinometostat)	log2 fold change [14]	log2 fold change [15]
CNOT7 (UniProt Q9UIV1)	0.025	-0.002	-0.059	0.018	0.194	-0.044	0.128	0.048	-0.003	0.016	-0.039	0.022	-0.013	-0.016	-0.021	-0.002	0.079	0.066	-0.039	0.033
CHERP (UniProt Q8IWX8)	0.083	0.065	0.014	0.053	-0.03	0.09	0.026	-0.036	-0.084	-0.113	-0.091	-0.069	-0.317 (active)	0.013	-0.074	-0.097	0.048	0.021	0.122	-0.079
C4orf33 (UniProt Q8N1A6)	-0.026	0.023	0.052	0.138	0.072	-0.287 (active)	-0.092	0.016	0.017	0.06	0.038	0.137	-0.049	-0.073	0.005	-0.076	0.032	0	-0.01	-0.03
CPSF7 isoform 3 (UniProt Q8N684)	-0.035	0.054	-0.015	0.041	-0.001	0.005	0.01	-0.005	-0.035	-0.016	-0.037	0	-0.242 (active)	0.003	-0.002	0.02	-0.045	-0.028	-0.016	0.236 (active)
CHMP4C (UniProt Q96CF2)	0.036	0.06	0.476 (active)	-0.025	0.054	0.134	-0.064	-0.043	0.058	0.034	0.097	-0.022	-0.028	-0.087	-0.018	-0.099	0.039	-0.095	0.021	-0.019
CETN2 (UniProt P41208)	0.121	-0.015	-0.002	0.017	-0.058	0.03	-0.058	-0.113	0.039	0.049	-0.067	0.006	-0.019	-0.012	0.074	0.17	0.043	0.011	0.075	-0.045
CDC37L1 (UniProt Q7L3B6)	-0.069	0.008	-0.007	-0.035	0.054	0.068	0	-0.012	0.203	0.357	0.004	-0.018	-0.012	-0.059	-0.118	-0.004	0	-0.015	0.062	-0.281
CD81 (UniProt P60033)	-0.065	0.033	0.059	0.039	-0.065	0.059	0.013	-0.043	0.098	0.206	0.027	0.007	-0.026	-0.045	-0.018	0.33	-0.122	-0.05	0.004	-0.01

Reference: the supplement of paper PMC10849652
